# In PubChem BioAssay AID2762 (National Center for Advancing Translational Sciences (NCATS), 2010):
# Results filed as inconclusive are left out. Unmarked numbers belong to inactive results. Activity calls are given as the source filed them. Calls follow the shape of the dose curve; as a rule, active = well fitted inhibition curve with a large enough effect; inconclusive = small, poorly fitted or top-dose-only effect, or effect the other way; inactive = no such curve, though single readings can be large or run the other way.
# Molecular target: Nuclear receptor ROR-gamma (Mus musculus) (UniProt P51450)
# Test: Concentration response confirmation assay for inhibitors of ROR gamma transcriptional activity
# Details: Drosophila S2 Gal4-RORgamma UAS-luciferase, 20 h; series mostly up to 46.1 µM; activity change, negative = inhibition: at the top concentration
# Summary of the method: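 Schneider cells (Drosophila), stable Gal4 DBD–ROR gamma + UAS-luc; 1 hr cmpd preincubation; Cu2+ induction 700 uM final; 20 hr ambient; luminescence.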
# Sequence of Nuclear receptor ROR-gamma (Mus musculus) (P51450 whole entry, looked up): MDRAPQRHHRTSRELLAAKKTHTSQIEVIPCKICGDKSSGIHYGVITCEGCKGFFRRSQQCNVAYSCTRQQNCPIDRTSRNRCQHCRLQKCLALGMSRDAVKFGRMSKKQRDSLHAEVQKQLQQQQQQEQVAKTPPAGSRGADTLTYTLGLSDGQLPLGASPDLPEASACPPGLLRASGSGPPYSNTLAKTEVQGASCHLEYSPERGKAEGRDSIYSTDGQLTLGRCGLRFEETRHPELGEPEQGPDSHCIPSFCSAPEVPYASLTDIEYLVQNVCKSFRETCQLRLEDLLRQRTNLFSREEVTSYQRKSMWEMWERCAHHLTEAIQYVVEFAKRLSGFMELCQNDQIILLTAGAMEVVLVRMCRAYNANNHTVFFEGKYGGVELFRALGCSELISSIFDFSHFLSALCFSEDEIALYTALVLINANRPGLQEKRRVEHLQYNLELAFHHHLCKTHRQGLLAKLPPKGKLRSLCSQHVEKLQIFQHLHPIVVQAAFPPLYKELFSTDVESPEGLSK
Compound,"activity change, negative = inhibition [%]",Potency
CCOC(=O)C1CCN(c2ncnc3c2cnn3-c2ccc(OC)cc2)CC1,9.59,–
Cc1nn(-c2cc(C)c3ccccc3n2)c2c1C1C(C2)C1(C)C (stereo not given),–,6.28 µM (active)
CCN(CC)c1ccc2cc(-c3nc4ccccc4[nH]3)c(=O)oc2c1,–,3.97 µM (active)
COC(=O)c1ccc(OCC(=O)c2ccc(O)cc2O)cc1,–,0.125 µM (active)
Cc1ccc(OCCn2cc(C(=S)N3CCCC3)c3ccccc32)cc1C,–,12.5 µM (active)
CCN(CC(=O)NCCc1ccc(Cl)cc1)Cc1nc2ccccc2c(=O)[nH]1,–,12.5 µM (active)
Cc1ccc(-c2n[nH]c(=S)n2/N=C/C=C\c2ccccc2[N+](=O)[O-])cc1,-29.5,–
S=c1[nH]nc(-c2ccc(Br)cc2)n1-c1ccc2c(c1)OCCO2,–,1.58 µM (active)
COc1ccc2nc(N3C(=O)CNC3=S)sc2c1,–,1.99 µM (active)
CCOC(=O)c1oc2cccc(OCC(O)CNC(C)C)c2c1C (stereo not given),16.8,–
CCc1ccc(-c2nc(CSCC(=O)NC3CC3)c(C)o2)cc1,–,3.97 µM (active)
O=C1CC(c2ccc(F)cc2)CC(O)=C1C1NCCc2ccccc21 (stereo not given),5.11,–
O=C(NCC1CCCO1)C(C(=O)c1ccccc1)n1ccccc1=O (stereo not given),-18.7,–
CC(C)(C)S(=O)(=O)c1cnc2c(-c3ccc(Cl)cc3)cnn2c1N,–,4.45 µM (active)
Cc1cc(C)nc(-n2nc(C)cc2NC(=O)c2ccc(F)cc2F)n1,–,0.996 µM (active)
Cc1cccc(-c2nc3cc(NC(=O)C4CCCO4)ccc3o2)c1 (stereo not given),–,0.396 µM (active)
CC(C)CC(=O)NS(=O)(=O)c1ccc(N)cc1,2.46,–
COc1ccc2nc(NC(=O)c3sc4nc(C)cc(C)c4c3N)sc2c1,–,0.0199 µM (active)
CCN1C(=O)/C(=C/c2ccc(N3CCCC3)cc2)NC1=S,–,6.28 µM (active)
COC(=O)c1ccc2nc(Nc3nc4ccc(F)cc4s3)sc2c1,–,0.315 µM (active)
N=C1S/C(=C\c2ccco2)C(=O)N1c1nccs1,–,0.141 µM (active)
O=C(/C=C/c1ccc(S(=O)(=O)N2CCOCC2)cc1)NC(=S)Nc1ccc(N2CCOCC2)cc1,–,9.96 µM (active)
O=C(CCN1C(=O)/C(=C/c2ccccc2Cl)SC1=S)N1CCCC1,–,11.2 µM (active)
S=c1[nH]c(-c2ccc(Br)cc2)cn1CCc1ccccc1,–,9.96 µM (active)
Fc1cccc2sc(Nc3nnc(-c4ccco4)o3)nc12,–,1.99 µM (active)
Cc1ccc2nc(-c3ccc(NC(=O)COC(=O)c4ccc([N+](=O)[O-])o4)cc3)sc2c1,–,0.315 µM (active)
O=[N+]([O-])c1ccccc1/C=C/C=N/n1c(-c2ccc(Cl)cc2)n[nH]c1=S,29.3,–
COc1cc(C2c3cc4c(cc3C(OC3OC5COC(c6cccs6)OC5C(O)C3O)C3COC(=O)C23)OCO4)cc(OC)c1O (stereo not given),–,4.99 µM (active)
O=C(COc1ccccc1Cl)NCCCN1CCOCC1,-9.29,–
NC(=O)/C=C/C(=O)Nc1ccc(Cl)cc1,–,8.88 µM (active)
